According to the supplement of paper PMC11732987, “Enantioselective OTUD7B fragment discovery through chemoproteomics screening and high-throughput optimisation” (Communications Chemistry, 2025):

Legend:
Assay in all cases: log2 ratio of Biotin-Ahx-Ub-VS probe labelling (fragment/DMSO); higher = less target engagement (more negative = stronger competition), active = hit call of the paper (q ≤ 0.05, log2 ratio ≤ -1)
Conditions in all cases: compound concentration: 200 uM; treatment time: 3 h
USP19 = target: T1, USP19 (UniProt O94966)
T1 sequence (whole entry): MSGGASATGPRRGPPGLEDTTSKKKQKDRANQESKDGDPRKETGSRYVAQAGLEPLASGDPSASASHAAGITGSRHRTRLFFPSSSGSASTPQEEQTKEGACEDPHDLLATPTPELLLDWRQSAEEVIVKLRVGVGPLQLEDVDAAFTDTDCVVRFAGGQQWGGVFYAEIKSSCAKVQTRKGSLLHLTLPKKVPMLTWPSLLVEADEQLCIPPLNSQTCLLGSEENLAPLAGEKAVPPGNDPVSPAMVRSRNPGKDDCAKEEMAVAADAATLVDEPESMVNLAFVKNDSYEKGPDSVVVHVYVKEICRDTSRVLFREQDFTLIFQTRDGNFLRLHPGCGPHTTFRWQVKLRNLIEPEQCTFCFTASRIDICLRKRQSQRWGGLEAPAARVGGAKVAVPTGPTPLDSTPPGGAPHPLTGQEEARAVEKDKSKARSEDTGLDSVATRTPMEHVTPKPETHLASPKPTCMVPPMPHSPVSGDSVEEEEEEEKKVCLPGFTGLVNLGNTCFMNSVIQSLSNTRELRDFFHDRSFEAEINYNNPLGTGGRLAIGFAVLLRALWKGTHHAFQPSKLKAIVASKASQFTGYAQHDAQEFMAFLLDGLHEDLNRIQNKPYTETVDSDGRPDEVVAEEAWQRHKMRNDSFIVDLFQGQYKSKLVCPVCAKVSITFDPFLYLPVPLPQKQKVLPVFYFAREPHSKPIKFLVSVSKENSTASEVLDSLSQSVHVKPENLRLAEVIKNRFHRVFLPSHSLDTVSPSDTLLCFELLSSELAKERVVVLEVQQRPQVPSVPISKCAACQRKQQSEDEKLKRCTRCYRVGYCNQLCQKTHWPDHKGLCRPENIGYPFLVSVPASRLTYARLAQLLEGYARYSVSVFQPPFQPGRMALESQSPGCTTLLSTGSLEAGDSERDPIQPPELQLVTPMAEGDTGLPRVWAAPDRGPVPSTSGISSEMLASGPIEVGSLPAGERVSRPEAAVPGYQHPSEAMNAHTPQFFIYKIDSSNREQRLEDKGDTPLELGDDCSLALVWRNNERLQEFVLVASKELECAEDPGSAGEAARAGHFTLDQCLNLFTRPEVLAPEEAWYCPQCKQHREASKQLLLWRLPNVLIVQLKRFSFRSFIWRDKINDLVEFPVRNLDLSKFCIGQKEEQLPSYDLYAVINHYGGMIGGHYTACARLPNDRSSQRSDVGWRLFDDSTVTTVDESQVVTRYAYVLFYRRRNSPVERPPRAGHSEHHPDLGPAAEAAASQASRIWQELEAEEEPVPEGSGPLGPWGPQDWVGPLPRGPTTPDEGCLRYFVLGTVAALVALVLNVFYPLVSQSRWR
How it was run: (§1)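 Global-median-normalised Spectronaut label-free quantities were compared by unpaired t-test, and values are average log2 ratios of fragment over vehicle. Only proteins with ≥2 unique peptides were used. HEK293T lysate (495 µg per sample) was treated in triplicate with fragment at 200 µM or vehicle for 3 h and then with Biotin-Ahx-Ub-VS at 0.5 µM final for 1 h. Labelled DUBs were then NeutrAvidin-enriched, digested with LysC and trypsin, and run by diaPASEF LC-MS/MS.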

USP24 = USP24 (UniProt Q9UPU5)
How it was run: as §1

USP25 = target: T2, USP25 (UniProt Q9UHP3)
T2 sequence (whole entry): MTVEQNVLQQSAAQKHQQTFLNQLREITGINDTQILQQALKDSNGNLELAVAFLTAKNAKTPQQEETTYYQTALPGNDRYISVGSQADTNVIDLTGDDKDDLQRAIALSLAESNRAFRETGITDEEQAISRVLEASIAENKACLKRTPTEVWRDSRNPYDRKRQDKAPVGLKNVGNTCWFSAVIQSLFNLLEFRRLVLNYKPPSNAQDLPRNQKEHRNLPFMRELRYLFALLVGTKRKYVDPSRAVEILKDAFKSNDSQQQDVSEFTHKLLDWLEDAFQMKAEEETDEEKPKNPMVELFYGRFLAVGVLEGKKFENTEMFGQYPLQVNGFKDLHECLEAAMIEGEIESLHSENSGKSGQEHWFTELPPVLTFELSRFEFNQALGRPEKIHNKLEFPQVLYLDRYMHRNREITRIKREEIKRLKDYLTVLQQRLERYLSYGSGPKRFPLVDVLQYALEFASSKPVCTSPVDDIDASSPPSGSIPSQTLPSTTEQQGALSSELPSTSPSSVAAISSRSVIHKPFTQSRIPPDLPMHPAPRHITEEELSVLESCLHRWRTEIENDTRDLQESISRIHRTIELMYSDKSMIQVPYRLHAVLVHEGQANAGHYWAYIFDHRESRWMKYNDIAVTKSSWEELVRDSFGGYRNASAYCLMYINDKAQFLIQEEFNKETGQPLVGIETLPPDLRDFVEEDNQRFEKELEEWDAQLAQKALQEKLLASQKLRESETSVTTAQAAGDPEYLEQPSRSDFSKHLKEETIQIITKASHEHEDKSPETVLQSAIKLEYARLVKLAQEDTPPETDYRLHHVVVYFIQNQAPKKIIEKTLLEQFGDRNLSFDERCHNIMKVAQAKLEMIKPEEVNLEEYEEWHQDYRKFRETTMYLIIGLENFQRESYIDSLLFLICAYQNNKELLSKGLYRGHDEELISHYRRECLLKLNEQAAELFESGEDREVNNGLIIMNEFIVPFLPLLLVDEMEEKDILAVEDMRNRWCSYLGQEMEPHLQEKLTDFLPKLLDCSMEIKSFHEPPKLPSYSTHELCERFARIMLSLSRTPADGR
How it was run: as §1

USP28 = target: T3, USP28 (UniProt Q96RU2)
T3 sequence (whole entry): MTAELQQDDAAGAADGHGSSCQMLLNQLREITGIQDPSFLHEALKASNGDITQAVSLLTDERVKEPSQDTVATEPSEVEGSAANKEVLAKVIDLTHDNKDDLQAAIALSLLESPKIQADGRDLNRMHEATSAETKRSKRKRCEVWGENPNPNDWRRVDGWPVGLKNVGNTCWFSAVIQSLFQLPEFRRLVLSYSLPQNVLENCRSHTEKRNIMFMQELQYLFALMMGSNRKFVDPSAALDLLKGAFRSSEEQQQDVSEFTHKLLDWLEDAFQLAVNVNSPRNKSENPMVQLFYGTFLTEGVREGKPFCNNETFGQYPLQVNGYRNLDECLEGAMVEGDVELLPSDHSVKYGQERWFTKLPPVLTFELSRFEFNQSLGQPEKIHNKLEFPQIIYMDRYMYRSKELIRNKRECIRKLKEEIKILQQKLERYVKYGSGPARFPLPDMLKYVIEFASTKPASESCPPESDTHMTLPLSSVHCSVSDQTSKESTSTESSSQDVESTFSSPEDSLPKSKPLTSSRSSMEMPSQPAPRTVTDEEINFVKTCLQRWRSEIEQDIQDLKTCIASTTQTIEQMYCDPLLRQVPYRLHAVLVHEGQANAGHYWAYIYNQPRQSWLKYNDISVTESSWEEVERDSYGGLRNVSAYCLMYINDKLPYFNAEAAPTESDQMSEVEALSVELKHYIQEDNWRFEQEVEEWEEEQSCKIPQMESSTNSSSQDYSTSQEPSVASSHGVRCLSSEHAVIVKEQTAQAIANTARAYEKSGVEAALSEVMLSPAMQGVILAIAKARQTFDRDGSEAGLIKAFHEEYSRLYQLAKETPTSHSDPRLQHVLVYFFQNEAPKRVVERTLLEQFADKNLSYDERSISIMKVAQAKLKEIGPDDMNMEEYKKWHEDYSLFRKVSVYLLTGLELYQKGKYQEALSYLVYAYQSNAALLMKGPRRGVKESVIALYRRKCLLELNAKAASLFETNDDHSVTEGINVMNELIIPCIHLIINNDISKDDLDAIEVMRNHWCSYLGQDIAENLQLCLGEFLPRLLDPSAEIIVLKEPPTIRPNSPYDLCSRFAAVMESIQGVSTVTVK
How it was run: as §1

Measured: log2 ratio of Biotin-Ahx-Ub-VS probe labelling

USP24, sequence (Q9UPU5 whole entry): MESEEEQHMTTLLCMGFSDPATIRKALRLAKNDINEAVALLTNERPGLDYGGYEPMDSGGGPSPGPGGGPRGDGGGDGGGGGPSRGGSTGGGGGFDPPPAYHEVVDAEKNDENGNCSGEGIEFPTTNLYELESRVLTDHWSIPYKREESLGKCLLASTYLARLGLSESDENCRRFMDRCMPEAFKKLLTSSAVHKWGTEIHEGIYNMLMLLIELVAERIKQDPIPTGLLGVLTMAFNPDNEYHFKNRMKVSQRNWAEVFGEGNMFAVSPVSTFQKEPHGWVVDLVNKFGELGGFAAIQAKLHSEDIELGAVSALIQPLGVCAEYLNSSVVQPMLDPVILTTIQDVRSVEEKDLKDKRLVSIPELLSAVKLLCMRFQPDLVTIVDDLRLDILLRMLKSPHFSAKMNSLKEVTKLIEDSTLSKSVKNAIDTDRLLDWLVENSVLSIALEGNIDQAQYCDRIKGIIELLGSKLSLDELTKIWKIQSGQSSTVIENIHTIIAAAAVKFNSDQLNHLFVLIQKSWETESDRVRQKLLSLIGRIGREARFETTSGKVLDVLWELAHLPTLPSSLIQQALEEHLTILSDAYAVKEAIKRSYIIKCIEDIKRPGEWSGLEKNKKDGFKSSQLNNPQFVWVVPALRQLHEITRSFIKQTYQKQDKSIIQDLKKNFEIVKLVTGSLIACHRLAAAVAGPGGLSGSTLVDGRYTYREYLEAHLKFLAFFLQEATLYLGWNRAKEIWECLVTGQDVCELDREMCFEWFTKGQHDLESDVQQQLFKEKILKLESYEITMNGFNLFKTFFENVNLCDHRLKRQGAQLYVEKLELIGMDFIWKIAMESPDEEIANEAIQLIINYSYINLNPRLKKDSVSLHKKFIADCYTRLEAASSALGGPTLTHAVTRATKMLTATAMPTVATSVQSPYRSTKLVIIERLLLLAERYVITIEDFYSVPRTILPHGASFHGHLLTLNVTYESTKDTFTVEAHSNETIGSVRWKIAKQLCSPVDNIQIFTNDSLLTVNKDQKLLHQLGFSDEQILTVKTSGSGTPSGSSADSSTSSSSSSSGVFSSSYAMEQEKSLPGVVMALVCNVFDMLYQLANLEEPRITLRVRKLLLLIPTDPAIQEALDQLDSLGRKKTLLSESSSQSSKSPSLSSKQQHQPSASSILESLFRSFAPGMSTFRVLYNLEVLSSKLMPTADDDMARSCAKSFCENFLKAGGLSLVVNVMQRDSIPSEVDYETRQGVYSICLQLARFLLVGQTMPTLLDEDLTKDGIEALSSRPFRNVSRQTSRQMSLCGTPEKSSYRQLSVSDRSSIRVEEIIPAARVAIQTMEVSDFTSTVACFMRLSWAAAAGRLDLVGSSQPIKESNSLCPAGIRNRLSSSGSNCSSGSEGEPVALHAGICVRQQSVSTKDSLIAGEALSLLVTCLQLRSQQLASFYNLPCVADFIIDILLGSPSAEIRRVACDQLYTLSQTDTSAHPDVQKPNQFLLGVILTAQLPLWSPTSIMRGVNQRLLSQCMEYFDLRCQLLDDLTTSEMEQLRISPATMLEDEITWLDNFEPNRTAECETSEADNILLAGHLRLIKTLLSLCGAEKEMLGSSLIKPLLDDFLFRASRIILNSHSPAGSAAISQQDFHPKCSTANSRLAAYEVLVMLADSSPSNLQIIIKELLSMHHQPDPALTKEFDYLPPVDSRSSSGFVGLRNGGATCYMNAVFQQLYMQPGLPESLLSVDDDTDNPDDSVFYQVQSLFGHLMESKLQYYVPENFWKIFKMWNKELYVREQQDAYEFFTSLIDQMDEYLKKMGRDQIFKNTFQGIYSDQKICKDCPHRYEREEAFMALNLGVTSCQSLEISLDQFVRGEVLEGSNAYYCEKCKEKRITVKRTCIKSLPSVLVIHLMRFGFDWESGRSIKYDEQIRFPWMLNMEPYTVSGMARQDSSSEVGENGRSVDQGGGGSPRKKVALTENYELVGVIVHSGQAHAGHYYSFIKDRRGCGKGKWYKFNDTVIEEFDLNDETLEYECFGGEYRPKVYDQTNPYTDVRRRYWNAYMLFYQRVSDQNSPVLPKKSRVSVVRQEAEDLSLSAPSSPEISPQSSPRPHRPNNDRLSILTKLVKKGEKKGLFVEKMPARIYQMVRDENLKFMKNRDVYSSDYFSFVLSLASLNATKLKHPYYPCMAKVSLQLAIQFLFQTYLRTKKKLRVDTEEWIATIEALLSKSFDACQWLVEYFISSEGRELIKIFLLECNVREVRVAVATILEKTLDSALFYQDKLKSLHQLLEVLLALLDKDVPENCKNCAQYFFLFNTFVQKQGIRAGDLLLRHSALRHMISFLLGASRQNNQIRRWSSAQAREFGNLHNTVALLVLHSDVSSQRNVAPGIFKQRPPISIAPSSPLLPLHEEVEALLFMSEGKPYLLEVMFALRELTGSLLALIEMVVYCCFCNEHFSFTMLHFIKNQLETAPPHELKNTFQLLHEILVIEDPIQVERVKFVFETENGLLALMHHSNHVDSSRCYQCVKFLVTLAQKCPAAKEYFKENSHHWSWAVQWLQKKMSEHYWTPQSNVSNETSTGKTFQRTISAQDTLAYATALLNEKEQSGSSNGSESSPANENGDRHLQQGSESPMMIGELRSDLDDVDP

Cl.Cn1ncc2c1CCCC2NC(=O)CCl (centres undefined)
inactive: USP19 -0.297 | USP24 -0.29 | USP25 -0.289 | USP28 -0.57
